Source: PubChem
CYP2C9 act: human CYP2C9 activators, primary screen, biochemical, luminescence. Cytochrome P450 2C9 (Homo sapiens), P11712. recombinant CYP2C9, luciferin-H conversion; active compounds read high; factor 1 = untreated enzyme, 0 = blocked. 96,000 tested, 1.4% active. activation factor at 5 µM;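 active = activation factor of 2 or more for CYP2C9 at a 5 µM dose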;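 also: 0 = sulfaphenazole-blocked wells and 1 = vehicle-only wells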
Target sequence (P11712 whole entry, looked up): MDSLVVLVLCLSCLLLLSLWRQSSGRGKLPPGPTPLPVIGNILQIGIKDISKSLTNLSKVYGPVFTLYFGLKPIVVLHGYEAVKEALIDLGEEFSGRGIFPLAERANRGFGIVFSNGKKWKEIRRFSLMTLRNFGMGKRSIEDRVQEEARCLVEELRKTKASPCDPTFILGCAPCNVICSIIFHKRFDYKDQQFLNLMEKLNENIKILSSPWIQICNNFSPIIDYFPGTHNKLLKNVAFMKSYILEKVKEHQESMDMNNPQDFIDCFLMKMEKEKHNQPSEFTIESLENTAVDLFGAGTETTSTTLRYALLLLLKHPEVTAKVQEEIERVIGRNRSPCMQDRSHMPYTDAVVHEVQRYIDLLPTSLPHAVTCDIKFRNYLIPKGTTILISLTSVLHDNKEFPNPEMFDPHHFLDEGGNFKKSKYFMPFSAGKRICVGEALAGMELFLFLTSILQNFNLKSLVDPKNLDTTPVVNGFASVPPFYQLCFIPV
CYP2C9 inh: blockers of cytochrome P450 2C9 activity – biochemical, luminescence, ADME assay, primary screen; P11712; CYP2C9 Supersomes, luciferin-H conversion; inhibition, % at 5 µM; 96,000 tested, 20% active;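 active = blocking of liver enzyme CYP2C9 beyond about 50% at 5 µM, limit read from the data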
CYP2C19 inhib: blockers of cytochrome P450 2C19 activity – biochemical, luminescence, ADME assay, primary screen. P33261. CYP2C19 Supersomes, luciferin-H EGE luminescence, 30 min. inhibition, % at 5 µM. 96,000 tested, 21% active;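 active = CYP2C19 inhibition above a set limit at 5 µM in the primary screen, cut at about 50% in these data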;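 also: plate controls were negative control wells for no effect and 2.5 mM tranylcypromine positive control for full effect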
PLAP act: PLAP enzyme activators, biochemical, luminescence, HTS; AID 696, 2007; Alkaline phosphatase, placental type (Homo sapiens), P05187; activation fold at 20 µM; purified PLAP enzyme, luminescent substrate read-out; active compounds read high; 96,000 tested, 1.2% active; in the data active = activation fold above about 2
CYP2C19 activ: human CYP2C19 activators, primary screen, biochemical, luminescence | recombinant CYP2C19, luciferin-H EGE luminescence; active compounds read high; 0 = fully inhibited enzyme, 1 = untreated enzyme | activation factor at 5 µM | 96,000 tested, under 10 active;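 active = activation factor of at least 2 at 5 µM in the primary screen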;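 also: 0 = wells with 2.5 mM tranylcypromine and 1 = vehicle-only wells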
* = called active by the depositor. Shown are actives, neighbours in structure and some others; about 31% of the full set was active somewhere.

SMILES	CYP2C9 act	CYP2C9 inh	CYP2C19 inhib	PLAP act	CYP2C19 activ
CCOc1ccc(N(CC(=O)NC2CCCCCC2)S(=O)(=O)c2c(C)noc2C)cc1	0.9	8.2	12.3	0.9	0.9
CCOc1cc(C2C(C(=O)OC)=C(C)N=C3SCCC(=O)N32)ccc1OC(C)=O (stereo not given)	0.7	30.4	35.4	1.4	0.6
CCCN(CCC)C(=O)Cc1coc2ccc3ccccc3c12	1.9	-93.0	63.9*	1.1	0.4
COc1ccc(-c2[nH]ncc2-c2ccc3c(c2)OCCO3)c(O)c1	0.3	66.5*	61.3*	2.1*	0.4
CCOC(=O)C1C(C)N=C2SCC(=O)N2C1c1cccc(Br)c1 (stereo not given)	0.2	85.0*	85.3*	1.6	0.1
C=CCSC1=C(C#N)C(c2ccccc2OC)CC(=O)N1 (stereo not given)	0.8	23.6	46.6	1	0.5
Cc1ccc2[nH]c3c(c2c1)CN(C(=O)CN1c2ccc(F)cc2CCC1C)CC3 (stereo not given)	0.5	46.3	28.8	1.2	0.7
CC(C)(C)OC(=O)N1CCC(c2c(C(=O)O)cnn2-c2ccccc2)CC1	1.1	-6.6	-15.7	1.2	1.2
COc1ccc2nc(NC(=O)CSc3nc4ccccc4o3)sc2c1	0.7	33.1	61.7*	1.1	0.4
Cn1c(=O)c(=O)n(C)c2cc(S(=O)(=O)N3CCC(Cc4ccccc4)CC3)ccc21	1	-2.2	-2.7	0.8	1
O=C(Cc1cccs1)Nc1nc(-c2ccccc2)cs1	0.4	60.7*	50.7*	0.8	0.5
Cn1c(=O)n(C)c2cc([N+](=O)[O-])c(N3CCN(C(=O)c4ccc(Cl)cc4)CC3)cc21	0.7	27.3	2.4	0.9	1
COc1ccc(C(=O)Oc2cc(/C=N/NS(=O)(=O)c3ccccc3)ccc2OC)cc1	0.7	32.8	18.9	1.1	0.8
O=C(CN1C(=O)c2ccccc2S1(=O)=O)N1CCc2ccccc2C1	0.9	13.3	54.7*	1.1	0.5
CC(=O)Nc1cccc(NC(=O)c2c(-c3ccccc3Cl)noc2C)c1	0.8	21.0	25.8	1	0.7
C=CCOC(=O)/C(=C/c1ccco1)NC(=O)/C=C/c1ccccc1	0.3	73.4*	77.3*	1.1	0.2
CCOc1ccc2nc(SCC(=O)NCc3ccc4c(c3)OCO4)[nH]c2c1	0.3	67.6*	24.3	1.5	0.8
CCOC(=O)N1CCN(c2c(Nc3cc(C)[nH]n3)c(=O)c2=O)CC1	1	0.1	-0.8	0.9	1
Cc1cc(C(=O)CSc2nnc(-c3cccc(F)c3)n2N)c(C)n1Cc1ccc2c(c1)OCO2	0.6	42.7	39.7	1.2	0.6
CCCCNc1nnc(SCC(=O)N2CCN(S(=O)(=O)c3ccc4ccccc4c3)CC2)s1	0.1	87.3*	78.7*	1.6	0.2
O=C(Nc1nnc(C23CC4CC(CC(C4)C2)C3)s1)c1ccc(N2C(=O)CCC2=O)cc1	0.9	5.6	-5.4	1	1.1
CCOC(=O)COc1ccc2c(c1)C(=O)CC1(CCCCC1)O2	1	2.9	14.3	0.9	0.9
O=C(Cc1cnn(-c2ccccc2)c1)c1ccc(O)c(O)c1O	0.2	79.1*	65.1*	2*	0.3
Cn1nnnc1SCC(=O)NC(=O)NCc1ccccc1	1.1	-10.6	-2.0	1.2	1
O=C(OCC(=O)N1N=C(c2ccc(Cl)cc2)CC1c1ccco1)c1ccccc1O (stereo not given)	0.1	87.8*	16.9	1.8	0.8
SMILES	CYP2C9 act	CYP2C9 inh	CYP2C19 inhib	PLAP act	CYP2C19 activ
O=C(COC(=O)C1COc2ccccc2O1)Nc1ccc2c(c1)CCC2 (stereo not given)	0.8	17.5	27.0	0.9	0.7
CC1=NC(C(F)(F)F)(C(F)(F)F)C(C#N)=C(C)N1	1	0.2	68.7*	0.9	0.3
Cc1occc1C(=O)Nc1ccc2ccccc2c1	0.7	29.5	39.4	0.9	0.6
Cc1ccc(NC2CC(=O)N(CCc3ccccc3)C2=O)cc1 (stereo not given)	1	0.1	63.8*	1.3	0.4
CCOc1cccc(-c2nnc3sc(COc4ccc(Cl)cc4)nn23)c1	0.8	19.8	11.2	0.9	0.9
COC(=O)C(C)Sc1nc2c(c(=O)[nH]c(=O)n2C)n1CCCc1ccccc1 (stereo not given)	0.9	14.7	29.6	1.2	0.7
CCN1CCN(S(=O)(=O)c2cc(OC)c(Cl)cc2OC)CC1	1.1	-9.8	39.2	0.9	0.6
Cc1ccc(C2Oc3ccccc3C3=C2C(c2cccs2)n2ncnc2N3)cc1 (stereo not given)	0.5	49.9	16.6	1	0.8
COc1ccc(NC(=O)C2CCN(C(=O)c3ccc(OC)cc3)CC2)cc1	1	-0.1	-2.1	1.3	1
C=CCN(CC=C)Cc1ccc(C(=O)OC)o1	0.9	11.3	28.9	1.2	0.7
Cc1nn(-c2ccc(F)cc2)c2sc(C(=O)N3CCCCCC3)cc12	0.3	67.7*	67.6*	0.9	0.3
O=C(Nc1cccc2ccccc12)c1ccc(Cn2cc(Cl)cn2)cc1	2.6*	-156.4	14.6	1	0.9
CC(C)C(=O)NC(=S)Nc1ccc(S(=O)(=O)N(C)Cc2ccccc2)cc1	0.4	55.1*	40.3	1	0.6
NC(=O)COc1ccc(NC(=O)OCc2ccccc2)cc1	0.9	6.7	18.9	0.9	0.8
N#C/C(=C\c1cccc(Cl)c1)c1n[nH]c(Cn2cncn2)n1	0.5	51.5*	24.9	1.2	0.8
COCC(=O)N(Cc1cc2cc(OC)ccc2[nH]c1=O)c1ccc(C)cc1	0.4	58.8*	36.0	1.5	0.6
O=C(CCCn1c(SCC(=O)NC2CCCCC2)nc2ccccc2c1=O)NCC1CCCO1 (stereo not given)	0.4	64.9*	36.3	1.3	0.6
CCc1nc(SCC(=O)NCc2ccco2)c2c3c(sc2n1)CCCC3	0.1	85.7*	63.2*	1	0.4
CCN(CC)CCCNC(=O)CC1Oc2ccc(C)cc2NC1=O (stereo not given)	0.9	6.2	2.1	0.9	1
O=C(c1ccccc1)c1ccc2nc(N3CCN(C(=O)c4ccco4)CC3)c3nncn3c2c1	0.1	92.0*	78.4*	1.4	0.2
Cc1cc(C)c(C)c(S(=O)(=O)Nc2ccccc2C(=O)NCCCn2ccnc2)c1C	0	98.2*	98.6*	1.4	0
Cc1cc(NC(=O)CC(CN(C)S(=O)(=O)c2ccccc2)c2ccccc2)no1 (stereo not given)	0.5	46.2	88.4*	0.9	0.1
O=C(NCc1ccco1)C1CCCN(S(=O)(=O)c2ccc(Cl)cc2)C1 (stereo not given)	1.4	-38.1	21.9	0.7	0.8
N#Cc1c(NC(=O)c2ccc(Cn3cc(Br)cn3)o2)sc2c1CCCCC2	1.2	-24.8	-7.0	0.9	1.1
CC1CCc2nn(CC(=O)NCc3ccc(F)cc3)cc2C1 (stereo not given)	0.5	46.6	89.7*	0.9	0.1
